Data from ChEMBL document CHEMBL2218924, “A broad activity screen in support of a chemogenomic map for kinase signalling research and drug discovery” (Biochem J, 2013).

What was measured:
[1] = biological target: T1, Ephrin type-A receptor 3 (Homo sapiens) (UniProt P29320); conditions: at 10 µM
T1 sequence (whole entry): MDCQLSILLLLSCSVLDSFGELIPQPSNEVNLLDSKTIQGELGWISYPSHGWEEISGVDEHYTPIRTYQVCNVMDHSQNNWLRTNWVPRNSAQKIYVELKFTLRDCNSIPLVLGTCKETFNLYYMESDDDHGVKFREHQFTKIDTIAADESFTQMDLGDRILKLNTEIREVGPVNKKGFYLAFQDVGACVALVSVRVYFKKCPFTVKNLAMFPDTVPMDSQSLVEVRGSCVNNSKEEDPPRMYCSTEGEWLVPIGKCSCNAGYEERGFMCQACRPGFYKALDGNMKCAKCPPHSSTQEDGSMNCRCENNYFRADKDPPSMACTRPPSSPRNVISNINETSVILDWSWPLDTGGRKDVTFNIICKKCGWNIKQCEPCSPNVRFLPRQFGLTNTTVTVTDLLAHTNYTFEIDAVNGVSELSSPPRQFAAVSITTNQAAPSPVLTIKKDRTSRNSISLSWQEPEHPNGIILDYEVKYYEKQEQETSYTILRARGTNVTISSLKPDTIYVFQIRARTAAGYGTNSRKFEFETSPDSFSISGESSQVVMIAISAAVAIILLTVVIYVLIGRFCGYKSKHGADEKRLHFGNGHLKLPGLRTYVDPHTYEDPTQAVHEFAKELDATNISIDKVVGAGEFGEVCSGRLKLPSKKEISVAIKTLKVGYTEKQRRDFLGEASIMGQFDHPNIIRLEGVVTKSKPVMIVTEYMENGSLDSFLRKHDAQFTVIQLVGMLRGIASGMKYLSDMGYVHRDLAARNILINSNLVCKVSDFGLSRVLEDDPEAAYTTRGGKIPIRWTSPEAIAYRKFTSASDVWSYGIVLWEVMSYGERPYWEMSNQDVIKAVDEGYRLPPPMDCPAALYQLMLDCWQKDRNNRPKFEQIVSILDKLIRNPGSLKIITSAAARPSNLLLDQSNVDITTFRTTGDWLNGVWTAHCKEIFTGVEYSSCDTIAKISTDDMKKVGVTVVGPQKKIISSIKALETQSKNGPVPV

[2] = biological target: Ephrin type-A receptor 7 (Homo sapiens) (UniProt Q15375); conditions: at 1 µM
[3] = biological target: Ephrin type-A receptor 7 (Homo sapiens) (UniProt Q15375); conditions: at 10 µM
[4] = biological target: T2, Ephrin type-A receptor 8 (Homo sapiens) (UniProt P29322); conditions: at 1 µM
T2 sequence (whole entry): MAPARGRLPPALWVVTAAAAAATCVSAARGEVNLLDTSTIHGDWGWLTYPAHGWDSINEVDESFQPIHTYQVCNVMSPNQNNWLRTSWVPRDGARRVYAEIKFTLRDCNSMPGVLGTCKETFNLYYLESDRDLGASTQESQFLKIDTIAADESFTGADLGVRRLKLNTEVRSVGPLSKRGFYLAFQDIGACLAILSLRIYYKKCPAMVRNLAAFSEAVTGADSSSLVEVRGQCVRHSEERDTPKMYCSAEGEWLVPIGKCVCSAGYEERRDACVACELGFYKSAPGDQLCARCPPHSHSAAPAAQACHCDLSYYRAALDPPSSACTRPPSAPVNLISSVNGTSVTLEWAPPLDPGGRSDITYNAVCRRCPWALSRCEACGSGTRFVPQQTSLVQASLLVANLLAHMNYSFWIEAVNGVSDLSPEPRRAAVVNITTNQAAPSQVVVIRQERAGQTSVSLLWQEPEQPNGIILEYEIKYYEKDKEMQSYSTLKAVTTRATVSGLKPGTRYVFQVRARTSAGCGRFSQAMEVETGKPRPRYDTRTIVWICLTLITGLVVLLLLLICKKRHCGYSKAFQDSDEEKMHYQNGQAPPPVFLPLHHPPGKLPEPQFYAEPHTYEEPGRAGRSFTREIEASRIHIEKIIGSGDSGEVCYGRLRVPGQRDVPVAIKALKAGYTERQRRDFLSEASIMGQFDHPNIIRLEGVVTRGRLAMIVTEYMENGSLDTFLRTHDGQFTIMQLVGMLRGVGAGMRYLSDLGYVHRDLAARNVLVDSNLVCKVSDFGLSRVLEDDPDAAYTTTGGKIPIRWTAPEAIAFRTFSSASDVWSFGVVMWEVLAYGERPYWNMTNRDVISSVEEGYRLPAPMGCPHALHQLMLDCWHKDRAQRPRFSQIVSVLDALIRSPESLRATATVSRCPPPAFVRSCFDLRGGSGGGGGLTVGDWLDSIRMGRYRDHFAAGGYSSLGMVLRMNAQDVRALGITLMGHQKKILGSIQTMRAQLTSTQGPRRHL

[5] = biological target: T2, Ephrin type-A receptor 8 (Homo sapiens); conditions: at 10 µM
[6] = biological target: T3, Ephrin type-B receptor 1 (Homo sapiens) (UniProt P54762); conditions: at 1 µM
T3 sequence (whole entry): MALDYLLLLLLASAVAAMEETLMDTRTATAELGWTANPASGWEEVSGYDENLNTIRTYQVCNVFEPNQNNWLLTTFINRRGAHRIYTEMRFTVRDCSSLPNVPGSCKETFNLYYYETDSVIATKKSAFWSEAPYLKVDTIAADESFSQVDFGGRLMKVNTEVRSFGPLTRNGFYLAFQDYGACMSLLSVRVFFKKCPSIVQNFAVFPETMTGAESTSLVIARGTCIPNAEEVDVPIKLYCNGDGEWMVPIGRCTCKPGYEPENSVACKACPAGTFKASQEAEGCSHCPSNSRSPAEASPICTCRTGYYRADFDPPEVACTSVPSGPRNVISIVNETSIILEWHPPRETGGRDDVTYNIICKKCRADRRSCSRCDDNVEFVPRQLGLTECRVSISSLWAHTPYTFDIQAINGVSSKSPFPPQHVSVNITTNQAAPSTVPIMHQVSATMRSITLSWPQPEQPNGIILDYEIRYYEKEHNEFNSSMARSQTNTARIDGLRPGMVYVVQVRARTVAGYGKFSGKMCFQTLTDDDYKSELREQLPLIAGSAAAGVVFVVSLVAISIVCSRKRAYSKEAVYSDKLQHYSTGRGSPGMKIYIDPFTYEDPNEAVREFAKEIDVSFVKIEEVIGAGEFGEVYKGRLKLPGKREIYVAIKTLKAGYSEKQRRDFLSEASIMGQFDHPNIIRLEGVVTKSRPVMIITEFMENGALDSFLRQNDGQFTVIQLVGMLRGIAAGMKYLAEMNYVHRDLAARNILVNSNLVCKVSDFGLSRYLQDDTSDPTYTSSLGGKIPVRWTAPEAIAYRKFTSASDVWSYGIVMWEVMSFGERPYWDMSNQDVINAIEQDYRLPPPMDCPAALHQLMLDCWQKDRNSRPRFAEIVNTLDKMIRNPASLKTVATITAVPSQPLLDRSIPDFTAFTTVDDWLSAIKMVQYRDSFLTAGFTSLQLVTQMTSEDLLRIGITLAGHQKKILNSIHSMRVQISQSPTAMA

[7] = biological target: T3, Ephrin type-B receptor 1 (Homo sapiens); conditions: at 10 µM
[8] = biological target: T4, Ephrin type-B receptor 3 (Homo sapiens) (UniProt P54753); conditions: at 1 µM
T4 sequence (whole entry): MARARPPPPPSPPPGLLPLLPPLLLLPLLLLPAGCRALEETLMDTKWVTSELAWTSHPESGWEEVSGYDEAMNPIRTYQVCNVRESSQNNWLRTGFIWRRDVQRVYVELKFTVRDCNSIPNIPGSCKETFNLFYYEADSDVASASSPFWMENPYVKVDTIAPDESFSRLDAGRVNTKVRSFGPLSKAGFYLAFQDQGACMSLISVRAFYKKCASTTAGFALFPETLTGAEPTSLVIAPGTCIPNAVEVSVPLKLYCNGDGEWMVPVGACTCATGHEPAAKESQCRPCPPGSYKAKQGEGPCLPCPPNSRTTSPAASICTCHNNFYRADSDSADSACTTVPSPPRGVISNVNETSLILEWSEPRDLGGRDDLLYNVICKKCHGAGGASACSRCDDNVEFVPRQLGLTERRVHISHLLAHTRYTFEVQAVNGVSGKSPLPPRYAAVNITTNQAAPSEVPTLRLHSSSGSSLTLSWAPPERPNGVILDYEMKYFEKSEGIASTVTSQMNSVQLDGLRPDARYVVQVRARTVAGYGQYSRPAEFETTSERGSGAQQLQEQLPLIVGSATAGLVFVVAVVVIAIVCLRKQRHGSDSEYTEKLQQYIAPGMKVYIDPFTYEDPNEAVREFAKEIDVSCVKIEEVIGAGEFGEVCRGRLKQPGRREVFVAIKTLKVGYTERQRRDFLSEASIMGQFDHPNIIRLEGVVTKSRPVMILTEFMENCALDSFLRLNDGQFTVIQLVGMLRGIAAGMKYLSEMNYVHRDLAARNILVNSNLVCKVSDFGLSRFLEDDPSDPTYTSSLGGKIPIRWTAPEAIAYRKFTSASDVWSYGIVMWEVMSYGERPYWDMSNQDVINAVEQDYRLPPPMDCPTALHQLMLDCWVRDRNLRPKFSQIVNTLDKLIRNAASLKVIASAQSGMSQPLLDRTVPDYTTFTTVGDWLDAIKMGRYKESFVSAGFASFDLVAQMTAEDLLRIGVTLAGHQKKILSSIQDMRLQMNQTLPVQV

[9] = biological target: T4, Ephrin type-B receptor 3 (Homo sapiens); conditions: at 10 µM
[10] = biological target: T5, Ephrin type-B receptor 4 (Homo sapiens) (UniProt P54760); conditions: at 1 µM
T5 sequence (whole entry): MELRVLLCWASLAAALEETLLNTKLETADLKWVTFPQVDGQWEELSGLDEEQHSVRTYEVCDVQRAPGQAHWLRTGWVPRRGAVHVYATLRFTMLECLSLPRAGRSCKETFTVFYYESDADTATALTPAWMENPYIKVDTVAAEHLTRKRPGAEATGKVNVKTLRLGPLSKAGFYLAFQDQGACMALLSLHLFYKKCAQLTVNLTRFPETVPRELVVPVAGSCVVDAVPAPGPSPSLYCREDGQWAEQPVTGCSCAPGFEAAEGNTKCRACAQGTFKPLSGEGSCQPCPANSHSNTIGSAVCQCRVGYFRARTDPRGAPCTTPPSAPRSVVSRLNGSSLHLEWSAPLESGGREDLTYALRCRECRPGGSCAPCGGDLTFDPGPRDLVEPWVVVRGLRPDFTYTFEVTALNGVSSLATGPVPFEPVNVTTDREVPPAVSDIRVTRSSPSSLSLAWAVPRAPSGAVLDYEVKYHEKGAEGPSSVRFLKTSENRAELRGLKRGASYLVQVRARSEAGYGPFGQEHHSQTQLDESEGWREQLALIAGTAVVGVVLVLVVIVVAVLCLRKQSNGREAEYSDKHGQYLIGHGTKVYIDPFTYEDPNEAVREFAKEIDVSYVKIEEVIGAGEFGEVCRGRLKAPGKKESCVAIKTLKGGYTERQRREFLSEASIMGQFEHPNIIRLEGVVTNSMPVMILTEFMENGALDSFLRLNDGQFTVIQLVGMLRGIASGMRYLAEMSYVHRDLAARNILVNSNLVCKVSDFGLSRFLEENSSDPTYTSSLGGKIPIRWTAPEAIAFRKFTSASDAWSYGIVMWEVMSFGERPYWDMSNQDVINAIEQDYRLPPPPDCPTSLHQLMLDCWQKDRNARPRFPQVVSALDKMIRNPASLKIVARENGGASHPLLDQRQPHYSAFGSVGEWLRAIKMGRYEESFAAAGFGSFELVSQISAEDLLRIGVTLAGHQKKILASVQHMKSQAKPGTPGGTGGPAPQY

[11] = biological target: T5, Ephrin type-B receptor 4 (Homo sapiens); conditions: at 10 µM
[12] = biological target: Focal adhesion kinase 1 (Homo sapiens) (UniProt Q05397); conditions: at 1 µM
Sequence of Focal adhesion kinase 1 (Homo sapiens) (Q05397 2-1052 limits assumed): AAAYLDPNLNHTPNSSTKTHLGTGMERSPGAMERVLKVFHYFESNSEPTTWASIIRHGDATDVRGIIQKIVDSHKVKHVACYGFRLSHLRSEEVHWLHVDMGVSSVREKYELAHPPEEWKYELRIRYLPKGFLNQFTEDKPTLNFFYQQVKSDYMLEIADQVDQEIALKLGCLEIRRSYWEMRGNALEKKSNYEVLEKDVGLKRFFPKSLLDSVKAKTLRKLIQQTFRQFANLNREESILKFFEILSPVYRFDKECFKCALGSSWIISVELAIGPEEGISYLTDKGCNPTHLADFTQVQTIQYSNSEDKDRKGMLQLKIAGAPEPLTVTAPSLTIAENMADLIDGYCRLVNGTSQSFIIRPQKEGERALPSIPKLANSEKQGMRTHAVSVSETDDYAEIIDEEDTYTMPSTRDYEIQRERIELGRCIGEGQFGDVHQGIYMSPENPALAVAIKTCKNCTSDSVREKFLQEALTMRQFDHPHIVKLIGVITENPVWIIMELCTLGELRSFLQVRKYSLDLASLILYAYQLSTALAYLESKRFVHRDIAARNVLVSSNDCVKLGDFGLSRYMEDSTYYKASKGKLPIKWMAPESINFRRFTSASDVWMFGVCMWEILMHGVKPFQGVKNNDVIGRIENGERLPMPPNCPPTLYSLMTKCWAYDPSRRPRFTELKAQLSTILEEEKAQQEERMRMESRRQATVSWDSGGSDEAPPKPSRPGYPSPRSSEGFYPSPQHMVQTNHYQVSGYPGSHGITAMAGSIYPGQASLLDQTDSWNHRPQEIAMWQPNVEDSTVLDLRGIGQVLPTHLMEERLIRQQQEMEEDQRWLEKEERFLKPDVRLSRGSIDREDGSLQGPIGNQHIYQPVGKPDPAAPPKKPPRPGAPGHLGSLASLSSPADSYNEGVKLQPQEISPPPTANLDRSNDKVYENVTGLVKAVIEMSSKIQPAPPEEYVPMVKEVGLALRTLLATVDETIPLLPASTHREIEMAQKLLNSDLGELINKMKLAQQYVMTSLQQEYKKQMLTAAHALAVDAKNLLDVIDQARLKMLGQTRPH

Sequence of Ephrin type-A receptor 7 (Homo sapiens) (Q15375 28-998 limits assumed): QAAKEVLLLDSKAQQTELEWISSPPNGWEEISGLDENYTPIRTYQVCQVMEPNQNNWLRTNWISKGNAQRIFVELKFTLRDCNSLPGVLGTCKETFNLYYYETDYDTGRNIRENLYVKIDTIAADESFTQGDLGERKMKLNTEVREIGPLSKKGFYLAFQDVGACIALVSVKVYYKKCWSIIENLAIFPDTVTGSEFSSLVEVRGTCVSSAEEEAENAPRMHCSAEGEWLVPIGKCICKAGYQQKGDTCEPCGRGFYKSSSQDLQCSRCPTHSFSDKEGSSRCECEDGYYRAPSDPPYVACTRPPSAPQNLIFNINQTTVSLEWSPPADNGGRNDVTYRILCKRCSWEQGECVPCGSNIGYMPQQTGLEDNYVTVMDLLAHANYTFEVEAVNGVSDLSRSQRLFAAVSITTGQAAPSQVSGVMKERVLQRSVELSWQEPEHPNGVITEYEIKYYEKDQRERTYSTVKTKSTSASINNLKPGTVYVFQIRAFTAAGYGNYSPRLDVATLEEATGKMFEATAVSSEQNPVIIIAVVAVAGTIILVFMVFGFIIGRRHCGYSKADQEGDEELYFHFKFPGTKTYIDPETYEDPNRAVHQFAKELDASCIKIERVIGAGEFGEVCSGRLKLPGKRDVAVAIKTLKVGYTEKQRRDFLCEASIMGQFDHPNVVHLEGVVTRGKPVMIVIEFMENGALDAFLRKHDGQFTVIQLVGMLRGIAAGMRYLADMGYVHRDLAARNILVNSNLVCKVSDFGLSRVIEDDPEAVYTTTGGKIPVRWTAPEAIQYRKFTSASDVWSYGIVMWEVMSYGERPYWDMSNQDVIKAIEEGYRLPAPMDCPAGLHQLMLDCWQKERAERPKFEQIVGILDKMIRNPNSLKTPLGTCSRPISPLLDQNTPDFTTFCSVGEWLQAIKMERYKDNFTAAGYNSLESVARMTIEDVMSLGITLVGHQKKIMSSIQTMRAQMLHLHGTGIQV

## CCN(CC)CCNC(=O)c1c(C)[nH]c(/C=C2\C(=O)Nc3ccc(Cl)cc32)c1C
[1]
  residual activity: 47%
[2]
  residual activity: 79%
[3]
  residual activity: 24%
[4]
  residual activity: 100%
[5]
  residual activity: 55%
[6]
  residual activity: 64%
[7]
  residual activity: 24%
[8]
  residual activity: 129% (inactive)
[9]
  residual activity: 130%
[10]
  residual activity: 100%
[11]
  residual activity: 35%
[12]
  residual activity: 15%
